Results taken from PubChem BioAssay AID504546 (Broad Institute, 2011).
Records with an inconclusive call do not appear. Calls of active or inactive are those of the source.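 How the source made its calls: active means every repeat run fits a falling-signal curve with half-maximal potency within ten times top tested dose; inconclusive means runs disagree, or flat moderate drop, or poor fit; inactive means every run inactive, including signal moving upward.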

Assay: ADP-Glo luciferase signal interference – biochemical, luminescence, cherry-picked samples, set 2, artefact control for CDK5 inhibitor project, dose response (AID 504546);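 further: 0% = DMSO wells and -100% = wells lacking ADP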
Settings: ADP-Glo detection reagent counter screen, 5 uM ADP; series mostly up to 30 µM; activity change, negative = inhibition: at the top concentration

Structure (SMILES)	activity change, negative = inhibition
COc1cc2c(ccc3c4cc(OC)c(OC)cc4c[n+](C)c23)cc1O	0.712% (inactive)
Nc1ncnc2c1ccn2[C@@H]1O[C@H](CO)[C@@H](O)[C@H]1O	4.16% (inactive)
NC(=O)c1cn(C2OC(CO)C(O)C2O)c2ncnc(N)c12 (stereo not drawn)	9.4% (inactive)
N#Cc1cn(C2OC(CO)C(O)C2O)c2ncnc(N)c12 (stereo not drawn)	-1.1% (inactive)
O=C1Nc2ccccc2/C1=C/c1cnc[nH]1	0.806% (inactive)
Nc1ccc(CC2=NCCN2)cc1	-7.41% (inactive)
N#Cc1c(Br)n(C2OC(CO)C(O)C2O)c2ncnc(N)c12 (stereo not drawn)	-8.62% (inactive)
NC(=O)c1c(Br)n(C2OC(CO)C(O)C2O)c2ncnc(N)c12 (stereo not drawn)	11.1% (inactive)
